# Measurements: the supplement of paper PMC12282887
# ± gives the standard deviation of the averaged measurements.
# System: E. coli BW25113 marRABp lux reporter
# Assay: promoter activity interaction Z-score (Lux/OD deviation from empty-vector control); higher = stronger promoter induction by the compound
# Description: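 E. coli BW25113 (wild type or ΔmarA/ΔsoxS/Δrob) carrying pTU175 luxCDABE promoter reporters was grown in LB in 384-well plates at 37°C with each of 94 compounds at 4 two-fold concentrations, in biological duplicates. Luminescence and OD600 were read every 30 min for 12 h and integrated as AUC over 8 h (0-8 h WT, 1-9 h mutants). Lux AUC was divided by OD AUC; the interaction score is the residual of a Huber robust fit of each promoter against the empty-vector control, then Z-transformed per promoter.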
smiles,measurement,setting,value
C/C=C/C/C=C/CCC(=O)[C@H]1O[C@H]1C(N)=O [Cerulenin],promoter activity interaction Z-score,"1.3 µg/ml, genetic background: wild type",-0.429 ± 0.45
same,promoter activity interaction Z-score,"1.3 µg/ml, genetic background: ΔmarA",-0.469 ± 0.27
same,promoter activity interaction Z-score,"1.3 µg/ml, genetic background: Δrob",-0.456 ± 0.13
same,promoter activity interaction Z-score,"1.3 µg/ml, genetic background: ΔsoxS",-0.416 ± 0.089
same,promoter activity interaction Z-score,"2.5 µg/ml, genetic background: wild type",-0.654 ± 0.29
same,promoter activity interaction Z-score,"2.5 µg/ml, genetic background: ΔmarA",-0.403 ± 0.076
same,promoter activity interaction Z-score,"2.5 µg/ml, genetic background: Δrob",-0.662 ± 0.091
same,promoter activity interaction Z-score,"2.5 µg/ml, genetic background: ΔsoxS",-0.444 ± 0.12
same,promoter activity interaction Z-score,"5 µg/ml, genetic background: wild type",-0.892 ± 0.19
same,promoter activity interaction Z-score,"5 µg/ml, genetic background: ΔmarA",-0.779 ± 0.41
same,promoter activity interaction Z-score,"5 µg/ml, genetic background: Δrob",-0.818 ± 0.011
same,promoter activity interaction Z-score,"5 µg/ml, genetic background: ΔsoxS",-0.796 ± 0.034
same,promoter activity interaction Z-score,"10 µg/ml, genetic background: wild type",-0.948 ± 0.37
same,promoter activity interaction Z-score,"10 µg/ml, genetic background: ΔmarA",-0.377 ± 0.77
same,promoter activity interaction Z-score,"10 µg/ml, genetic background: Δrob",-1.01 ± 0.028
same,promoter activity interaction Z-score,"10 µg/ml, genetic background: ΔsoxS",-0.994 ± 0.11
COc1cc(NS(=O)(=O)c2ccc(N)cc2)ncn1 [Sulfamonomethoxine],promoter activity interaction Z-score,"7 µg/ml, genetic background: wild type",0.165 ± 0.29
same,promoter activity interaction Z-score,"7 µg/ml, genetic background: ΔmarA",0.199 ± 0.22
same,promoter activity interaction Z-score,"7 µg/ml, genetic background: Δrob",0.0754 ± 0.022
same,promoter activity interaction Z-score,"7 µg/ml, genetic background: ΔsoxS",-0.0457 ± 0.27
same,promoter activity interaction Z-score,"14 µg/ml, genetic background: wild type",0.419 ± 0.21
same,promoter activity interaction Z-score,"14 µg/ml, genetic background: ΔmarA",0.246 ± 0.58
same,promoter activity interaction Z-score,"14 µg/ml, genetic background: Δrob",-0.0243 ± 0.36
same,promoter activity interaction Z-score,"14 µg/ml, genetic background: ΔsoxS",-0.0217 ± 0.15
same,promoter activity interaction Z-score,"28 µg/ml, genetic background: wild type",0.52 ± 0.32
same,promoter activity interaction Z-score,"28 µg/ml, genetic background: ΔmarA",0.729 ± 0.45
same,promoter activity interaction Z-score,"28 µg/ml, genetic background: Δrob",0.602 ± 0.038
same,promoter activity interaction Z-score,"28 µg/ml, genetic background: ΔsoxS",0.101 ± 0.14
same,promoter activity interaction Z-score,"56.1 µg/ml, genetic background: wild type",1.09 ± 0.8
same,promoter activity interaction Z-score,"56.1 µg/ml, genetic background: ΔmarA",1.14 ± 0.16
same,promoter activity interaction Z-score,"56.1 µg/ml, genetic background: Δrob",1.18 ± 0.4
same,promoter activity interaction Z-score,"56.1 µg/ml, genetic background: ΔsoxS",1.04 ± 0.46
CC(=O)O[C@H]1C[C@@]2(C)[C@@H](C[C@@H](O)[C@H]3[C@@]4(C)CC[C@@H](O)[C@@H](C)[C@@H]4CC[C@@]32C)/C1=C(\CCC=C(C)C)C(=O)O [Fusidic acid],promoter activity interaction Z-score,"13.5 µg/ml, genetic background: wild type",-0.438 ± 0.029
same,promoter activity interaction Z-score,"13.5 µg/ml, genetic background: ΔmarA",0.0154 ± 0.048
same,promoter activity interaction Z-score,"13.5 µg/ml, genetic background: Δrob",-0.0451 ± 0.073
same,promoter activity interaction Z-score,"13.5 µg/ml, genetic background: ΔsoxS",0.0686 ± 0.1
same,promoter activity interaction Z-score,"26.9 µg/ml, genetic background: wild type",0.0382 ± 0.39
same,promoter activity interaction Z-score,"26.9 µg/ml, genetic background: ΔmarA",0.3 ± 0.31
same,promoter activity interaction Z-score,"26.9 µg/ml, genetic background: Δrob",0.0321 ± 0.089
same,promoter activity interaction Z-score,"26.9 µg/ml, genetic background: ΔsoxS",0.122 ± 0.072
same,promoter activity interaction Z-score,"53.9 µg/ml, genetic background: wild type",0.384 ± 0.077
same,promoter activity interaction Z-score,"53.9 µg/ml, genetic background: ΔmarA",0.457 ± 0.14
same,promoter activity interaction Z-score,"53.9 µg/ml, genetic background: Δrob",0.307 ± 0.22
same,promoter activity interaction Z-score,"53.9 µg/ml, genetic background: ΔsoxS",0.418 ± 0.13
same,promoter activity interaction Z-score,"107.7 µg/ml, genetic background: wild type",0.539 ± 0.64
same,promoter activity interaction Z-score,"107.7 µg/ml, genetic background: ΔmarA",0.236 ± 0.49
same,promoter activity interaction Z-score,"107.7 µg/ml, genetic background: Δrob",0.523 ± 0.97
same,promoter activity interaction Z-score,"107.7 µg/ml, genetic background: ΔsoxS",1.17 ± 0.92
